HCV inh = inhibitors of hepatitis C virus infection; Huh7.5.1 HCVcc-Cre infection, luciferase reporter, 44 h; Potency, µM (series often up to 41.8 µM), for inactives: top-dose activity change, negative = inhibition, usual class: inhibitors; 340,000 tested, 3.4% active; AID 651820; active = well fitted inhibition curve with a large enough effect; inconclusive = small, poorly fitted or top-dose-only effect, or another doubt; inactive = no such curve, though single readings can be large or run the other way
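Antiviral activity was scored by luciferase reporter output from cells infected with HCVcc-Cre (~0.5 moi) in presence of compound, 44 h infection period, cells seeded 1,000/well 4 h prior.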
Marburg entry inh = blocks Marburg virus binding to or entry into cells | Marburg virus pseudotyped entry inhibition, cell reporter | Potency, µM (titrated, usually from 37.8 µM), for inactives: at the top dose activity change, negative = inhibition, actives largely listed as inhibitors | 300,000 tested, 1.8% active; calls by dose curve; tested in HEK293 cells
Vaccinia Venus = vaccinia inhibition (Venus reporter); Vaccinia virus Venus reporter expression, fluorescence; Potency, µM (titrated, usually from 36.5 µM), without a hit: at the top dose activity change, negative = inhibition, hits mostly inhibitors; 330,000 tested, 0.46% active; AID 720580; calls by dose curve; tested in A549 cells; note: nearly all actives have a fitted effect of over 30% in size
Vaccinia mCherry = inhibitors of vaccinia virus infection (mCherry reporter signal). Vaccinia virus mCherry reporter infection, fluorescence. Potency, µM (titrated, usually from 36.5 µM), for the others: at the top dose activity change, negative = inhibition, most hits filed as inhibitors. 310,000 tested, 0.63% active; calls by dose curve; tested in A549 cells; note: nearly all actives have a fitted effect of over 35% in size
Lassa entry inh = blocks Lassa virus binding to or entry into cells; Lassa virus pseudotype entry inhibition, cell reporter; Potency, µM (doses to about 37.9 µM), without a hit: top-dose activity change, negative = inhibition, most hits filed as inhibitors; 300,000 tested, 1.2% active; calls by dose curve; tested in HEK293 cells; note: nearly all actives have a fitted effect of over 50% in size
Active calls of the source: *; [ ] = dose if it differs, or a comment. Compounds with a hit are over-represented: about 4.6% of the library has one in this group of screens. % is set by controls: 0 for no effect and ±100 for the full control effect; potency is the fitted concentration of half-maximal effect.

CN(Cc1ccccc1)C(=O)c1cccc(NC(=O)Cc2ccc(NC(=O)C3CCN(S(=O)(=O)c4cccc([N+](=O)[O-])c4)CC3)cc2)c1 was read as HCV inh 8.9µM*, Vaccinia Venus -16% and Vaccinia mCherry inactive.
Screening Cc1ccc(CNc2ccc([N+](=O)[O-])cc2C(N)=O)cc1 returned HCV inh inconclusive, Vaccinia Venus -27% and Vaccinia mCherry inconclusive.
CC(C)[C@H](NC(=O)N1c2ccccc2NC(=O)[C@@H]1C(C)C)C(=O)N[C@@H](C(=O)O)c1ccccc1 was read as HCV inh 0.35µM*, Vaccinia Venus -6% and Vaccinia mCherry -1%.
Screening O=C(CN1CCN(S(=O)(=O)c2cc(C(F)(F)F)ccc2Cl)CC1)N1CCc2ccccc2C1 returned HCV inh 11µM*.
Screening Cc1cc(/C=N/NC(=O)c2ccncc2)c(C)n1-c1ccccc1 returned HCV inh inconclusive, Marburg entry inh 5%, Vaccinia Venus -28%, Vaccinia mCherry -4% and Lassa entry inh -13%.
For CCOC(=O)c1c(NC(C)=O)c2c3c(sc2n1Cc1nc(-c2cccc(C)c2)oc1C)CCCC3 the results were Marburg entry inh -5%[46.1 µM], Vaccinia Venus -7% and Vaccinia mCherry 2%.
CCOc1ccc(C(=O)OC(C)CN2CCN(C)CC2)cc1 (configuration not stated) was read as HCV inh 1.8µM*, Marburg entry inh -2%, Vaccinia Venus -6%, Vaccinia mCherry -2% and Lassa entry inh -6%.
`COCCc1nn2c(=O)cc(COC(=O)c3ccccc3C)nc2s1` gave Vaccinia Venus -8%[7.34 µM], Vaccinia mCherry -9%[7.34 µM] and Lassa entry inh -10%[46.1 µM].
For CCCC1=Nc2cc(C(=O)NCCCOCC)ccc2Sc2ccccc21 the results were HCV inh inconclusive, Marburg entry inh 1.6µM*, Vaccinia Venus inconclusive, Vaccinia mCherry -26% and Lassa entry inh -41%.
Cc1ccc(Cn2cc(CCC(=O)NC3CCCCC3)c3ccccc32)cc1 was read as Vaccinia Venus -18%, Vaccinia mCherry -14% and Lassa entry inh -9%[46.1 µM].
Screening Cc1cc(C)nc(NC(=NCCc2c[nH]c3ccccc23)NC(=O)Nc2ccc(Cl)c(Cl)c2)n1 returned HCV inh inconclusive, Marburg entry inh inconclusive, Vaccinia Venus -11%, Vaccinia mCherry -23% and Lassa entry inh -22%.
`Cc1cccc(N2CCN(C(=O)c3cn(C)c(=O)c4c3c3ccccc3n4C)CC2)c1C` gave HCV inh inconclusive, Marburg entry inh inconclusive and Lassa entry inh 6.5µM*.
COc1cc(-c2nnc(CSc3nnc(N)s3)o2)cc(OC)c1OC was read as HCV inh -11%, Marburg entry inh -10%, Vaccinia Venus -4%, Vaccinia mCherry -1% and Lassa entry inh 0%.
Screening CC1=CC(C)CC(C)OC(=O)CC(c2ccc(O)cc2)NC(=O)C(Cc2c(Br)[nH]c3ccccc23)N(C)C(=O)C(C)NC(=O)C(C)C1 (configuration not stated) returned HCV inh inconclusive, Marburg entry inh 0.32µM*, Vaccinia Venus 35µM*, Vaccinia mCherry 32µM* and Lassa entry inh 0.4µM*.
Screening CS(=O)(=O)N1CCc2cc(-c3csc(NC(=O)C(c4ccccc4)c4ccccc4)n3)ccc21 returned HCV inh -22%, Marburg entry inh -20%, Vaccinia Venus -23%, Vaccinia mCherry -28% and Lassa entry inh -22%.
For CCOc1ccc(CNC(=O)Cn2cc3c(n2)-c2c(oc(C(=O)N4CCOCC4)c2C)CC3)cc1 the results were Vaccinia Venus -22%, Vaccinia mCherry -2% and Lassa entry inh -27%[46.1 µM].
`CCCCCOCC1CC(C/C(C)=N/NC(N)=S)C(=O)O1` (configuration not stated) gave HCV inh inconclusive, Marburg entry inh inconclusive, Vaccinia Venus inconclusive, Vaccinia mCherry 22µM* and Lassa entry inh inconclusive.
`O=[N+]([O-])c1ccccc1/C=C/C=N/n1c(-c2cc(-c3ccccc3)n[nH]2)n[nH]c1=S` gave HCV inh -2%, Marburg entry inh -26%[46.1 µM], Vaccinia Venus -15%, Vaccinia mCherry -26% and Lassa entry inh -28%.
Screening Cc1cc(C)cc(NC(=S)NCCc2ccc(S(N)(=O)=O)cc2)c1 returned HCV inh -2%, Marburg entry inh 7%[46.1 µM], Vaccinia Venus -6%, Vaccinia mCherry inactive and Lassa entry inh -10%.
For Cc1cccn2c(=O)cc(COc3ccc(NC(=O)c4cccc(F)c4)cc3)nc12 the results were Vaccinia Venus -7%, Vaccinia mCherry -7% and Lassa entry inh 13%[46.1 µM].
`Cc1cc(C)cc(C(=O)OCC(=O)NCc2cccs2)c1` gave HCV inh 22%, Marburg entry inh -6% and Lassa entry inh -3%.
For CC(C)[C@H]1COCCS(=O)(=O)N1Cc1cccc(Cl)c1 the results were HCV inh -4%, Vaccinia Venus -24% and Vaccinia mCherry -15%.
O=C(c1ccc2c(c1)N(Cc1ccccc1)C(=O)c1ccccc1S2(=O)=O)N1CCN(c2ccccn2)CC1 was read as Marburg entry inh 3.5µM*, Vaccinia Venus -2%, Vaccinia mCherry -11% and Lassa entry inh inconclusive.
For COc1ccc(-c2nnc(SCC(=O)Oc3cccc(C)c3C)o2)cc1 the results were Marburg entry inh -14%[46.1 µM], Vaccinia Venus -2%, Vaccinia mCherry -9% and Lassa entry inh 14%[46.1 µM].
CCOc1ccc(NC(=O)c2cc3ccccc3cc2OC)cc1 was read as HCV inh 10µM*, Marburg entry inh inconclusive, Vaccinia Venus inconclusive, Vaccinia mCherry -22% and Lassa entry inh inconclusive.
COc1ccccc1CNC(=O)COC(=O)c1n[nH]c2ccccc12 was read as HCV inh inconclusive, Marburg entry inh -20%, Vaccinia Venus inconclusive, Vaccinia mCherry -22% and Lassa entry inh inconclusive.
COc1ccc(OC(=O)N2C/C(=C/c3ccccc3)C(=O)/C(=C\c3ccccc3)C2)cc1 was read as HCV inh inconclusive, Marburg entry inh inconclusive, Vaccinia Venus -5%, Vaccinia mCherry -7% and Lassa entry inh 7.1µM*.
For Cc1cc(NC(=O)COC(=O)c2ccccc2OCCOc2ccccc2)ccc1Br the results were Vaccinia Venus -9% and Vaccinia mCherry inactive.
`Cc1ccccc1-n1ncc2c([N+](=O)[O-])cc([N+](=O)[O-])cc21` gave HCV inh 7.9µM*, Marburg entry inh -34%, Vaccinia Venus -7%, Vaccinia mCherry -4%[1.46 µM] and Lassa entry inh inconclusive.
Cc1ccc2[nH]c3c(c2c1)CN(C(=O)CC1(c2ccccc2)CC(=O)N(Cc2cccnc2)C1=O)CC3 (configuration not stated) was read as Vaccinia Venus -17% and Vaccinia mCherry -13%.
For CCOC(=O)c1sc(N(Cc2ccccc2)C(=O)COC(=O)c2ccccc2O)nc1C the results were HCV inh 0%, Marburg entry inh inconclusive, Vaccinia Venus -12%, Vaccinia mCherry inactive and Lassa entry inh -24%.
`O=C(N/N=C/c1ccccn1)c1cccc([N+](=O)[O-])c1` gave HCV inh -9%, Marburg entry inh inconclusive, Vaccinia Venus -10%, Vaccinia mCherry -6% and Lassa entry inh -20%.
`Cc1cc(N2CCCCCC2)nc(-c2ccccc2O)n1` gave HCV inh 13µM*, Marburg entry inh inconclusive, Vaccinia Venus -27% and Lassa entry inh inconclusive.
